Compound activity as filed in PubChem BioAssay.
Mtb bLac sens: beta-lactam sensitization of Mtb H37Rv, H37Rv; inhibition, % at 25 µM; M. tuberculosis H37Rv growth with meropenem, percent inhibition; actives 0.27% (n = 330,000); call rule not given here;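 note: growth measured after seven days incubation then overnight dye step; 0% = bacteria only wells and 100% = bacteria with antibiotic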
Mtb FBA inh: Mtb FBA enzyme inhibitors, primary screen, biochemical, fluorescence, strain H37Rv; Fructose-bisphosphate aldolase (Mycobacterium tuberculosis (strain ATCC 25618 / H37Rv)), …; purified M. tuberculosis FBA, fluorescence read-out; inhibition, % at 1 µM; actives 2.3% (n = 360,000);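 note: 0% = vehicle and 100% = reference inhibitor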
GDH-TPI counter-1: GDH-TPI coupling enzyme inhibitors, primary screen, artefact control for M. tuberculosis FBA inhibitor project, biochemical, absorbance, full deck; GDH-TPI coupled enzyme counterscreen, NADH absorbance; inhibition, % at 4.8 µM; actives 1.2% (n = 360,000); AID 588335, 2011; in the data active = inhibition above about 30%;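 note: 0% = DMSO wells and 100% = wells lacking the enzyme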
UGM FP inh: M. tuberculosis UGM enzyme inhibitors, primary screen, biochemical, fluorescence polarization, single point; UDP-galactopyranose mutase (Mycobacterium tuberculosis (strain ATCC 25618 / H37Rv)), …; purified UGM, fluorescence polarization probe displacement; inhibition, % at 10 µM; actives 0.06% (n = 320,000); AID 504406, 2011; in the data active = inhibition above about 10%, passing the limit was not always enough
RecA splice inh: Mtb RecA intein splicing inhibitors, primary screen, biochemical, fluorescence, HTS | Protein RecA (Mycobacterium tuberculosis (strain ATCC 25618 / H37Rv)), P9WHJ3 | AID 2221, 2009 | actives 0.75% (n = 290,000) | cell-free RecA intein splicing | inhibition, % (no concentration beside the values); in the data active = inhibition above about 30%;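 note: 0% = vehicle wells and 100% = reference inhibitor control wells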
Rv3671c protease: Rv3671c serine protease inhibitors, primary screen, biochemical, fluorescence polarization, M. tuberculosis H37Rv; P9WHR9; inhibition, % at 5.96 µM; actives 0.048% (n = 320,000); AID 2606, 2010; in the data active = inhibition above about 38%;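 note: extracellular domain of Rv3671c used as enzyme; 0% = enzyme with DMSO and 100% = no enzyme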
Mtb FBA inh conf: M. tuberculosis aldolase blockers, biochemical, fluorescence, strain H37Rv, confirmation; shares compounds with Mtb FBA inh; purified M. tuberculosis FBA, fluorescence read-out; inhibition, % at 1 µM; actives 78% (n = 5,600); AID 651616, 2012;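 note: 0% = vehicle wells and 100% = reference inhibitor wells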
GDH-TPI counter-2: GDH-TPI coupling enzyme inhibitors, artefact control for M. tuberculosis FBA inhibitor project, biochemical, fluorescence, high throughput; AID 652141, 2013; shares compounds with Mtb FBA inh; inhibition, % at 1 µM; GDH-TPI coupled enzyme counterscreen; actives 81% (n = 5,600); in the data active = inhibition above about 10%
Active calls of the source: *; . = no result shown; + = active, no number. Rows were chosen to be rich in hits. Some 4% of all compounds tested hit in one or more screens of this group. Cut-off read from the data, not from the text of the source, unless noted: active = inhibition above about 27%; inactive = the rest.

SMILES	Mtb bLac sens	Mtb FBA inh	GDH-TPI counter-1	UGM FP inh	RecA splice inh	Rv3671c protease	Mtb FBA inh conf	GDH-TPI counter-2
COc1cc(C)ccc1OCCCOc1ccccc1Cl	27	-2	8	-2	3	9	.	.
COc1cccc(C(=O)c2sc(NC(C)C)nc2N)c1	20	2	9	0	1	-8	.	.
COC(CNC(=O)CCc1c(C)nc2c(c(C)nn2-c2ccc(C)cc2)c1C)OC	2	40*	19	1	2	.	-12	-12
COCCn1c(=N)c(S(=O)(=O)c2ccc(F)cc2)cc2c(=O)n3ccccc3nc21	1	34*	9	0	-328	-7	52*	41*
COC(OC)C1(CCc2ccccc2)NC(=O)NC1=O (centres undefined)	.	-1	-3	.	.	.	.	.
Cc1cc(OCC(=O)NCc2cccnc2)c2c(C)cc(=O)oc2c1	3	68*	12	-2	-3	2	-6	-6
CCN(CC(=O)Nc1ccccc1OC)C(=O)c1cc(S(=O)(=O)N2CCCCCC2)ccc1OC	88	-2	-1	-1	1	3	.	.
O=C(O)c1ccccc1Nc1ccnc(Cl)n1	-1	28*	10	0	-1	6	+	144*
CC(C)c1cc(Cn2c3ccccc3c(=O)n2C(C)C)on1	.	103*	.	.	.	.	+	+
CCC1CCCN1Cn1cnc2c([nH]c3ccccc32)c1=O (centres undefined)	-9	15	10	2	-2	6	.	.
Cc1ccc(CNC(=O)c2ccccc2N)cc1	6	60*	-10	-5	0	1	80*	60*
O=c1cc(CN2CCc3ccccc32)c2ccc(O)cc2o1	-7	41*	6	0	.	5	3	2
Cc1cc(NC(=O)c2cc(-c3cccc(OCC(C)C)c3)nc3ccccc23)no1	-2	5	0	0	-3	-22	.	.
O=C(Cn1c2ccccc2c(=O)c2ccccc21)Nc1cccc(F)c1	-1	90*	6	-3	.	-95	100*	71*
N#Cc1c(-c2ccccc2)[nH]c(=O)[nH]c1=O	-4	0	5	1	0	-1	.	.
CCN1CCCC1Cn1cnc2c([nH]c3ccc(C)cc32)c1=O (centres undefined)	-9	37*	20	2	1	-5	60*	37*
C=CCOC(=O)Nc1c(C(=O)OC)[nH]c2ccc(Cl)cc12	2	40*	17	0	3	-1	0	-3
Cc1ccc(S(=O)(=O)Oc2ccc(C3C4=C(CCCC4=O)OC4=C3C(=O)CCC4)cc2)cc1	0	4	13	-2	-1	6	.	.
Cc1nc(N)nc(N/N=C/c2ccccc2)n1	-9	-5	12	2	-3	-6	.	.
Cc1c(C)c2c(OCC(=O)N3CCC(C(=O)NCC(C)C)CC3)cc3c(c2oc1=O)CCC(C)(C)O3	-4	51*	8	3	0	-10	-4	0
O=C(CCN1C(=O)c2cccc3cccc(c23)C1=O)NC1CCS(=O)(=O)C1 (centres undefined)	-7	39*	30	0	1	6	+	+
CCOc1c2ccc(C(=O)NCc3ccc(C)cc3)cc2nn1CCOC	-4	44*	0	4	-2	-2	142*	117*
CCOC(=O)C1CCN(c2nc(C)cc(C)c2C#N)CC1	-5	28*	0	-1	-1	5	170*	124*
